# Source: PubChem BioAssay (National Center for Advancing Translational Sciences (NCATS))
# The list is not random: actives were taken first. Their share in the collection is about 2.2%.
# TDP43 rescue – qHTS of TDP-43 Inhibitors; TDP-43 expressing yeast growth rescue, BacTiter-Glo, 24 h; 410,000 compounds, 1.8% hits; Potency, µM (doses to about 46.1 µM), inactives show top-dose growth rescue (activation), actives largely listed as activators; further: % of control where 0% means no effect; nearly all actives have a fitted effect of over 50% in size
#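 Readout is BacTiter-Glo luminescence of cell growth, so inhibitors register as activators. TDP-43-expressing yeast at OD600=0.02 in galactose medium, after raffinose pregrowth to mid-log, were incubated with compound for 24 hr at 30 deg C.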
# Mito fusion yeast – qHTS Assay for Small Molecule Inhibitors of Mitochondrial Division or Activators of Mitochondrial Fusion | S. cerevisiae fusion-defective mutant growth rescue, CellTiterGlo 48 h | Potency, µM (top dose mostly 46.1 µM), for the others: top-dose growth rescue (activation), usual class: activators | 320,000 compounds, 0.23% hits; further: % of control where 0% means no effect; nearly all actives have a fitted effect of over 45% in size
#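 Read-out: ATP-based luminescence (CellTiterGlo, 10 min ambient) reporting growth of fusion-defective ts yeast after 48 hours at 37C on glycerol/ethanol YPEG medium in the presence of compound.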
# aSyn yeast inh – qHTS of alpha-syn Inhibitors; Yeast expressing alpha-synuclein, growth rescue, BacTiter-Glo, 24 h; 370,000 compounds, 0.14% hits; Potency, µM (series often up to 46.1 µM), without a hit: at the highest dose growth rescue (activation), usual class: activators; further: % of control where 0% means no effect; nearly all actives have a fitted effect of over 65% in size
#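 Screening used galactose-induced yeast with toxic alpha-synuclein levels, exposed to compound for 24 hr at 30 deg C. Cell growth, read with BacTiter-Glo luminescence, gave the measured signal.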
# FUS suppressor – qHTS for Suppressors of FUS Proteinopathy: Primary screen using FUS-linked yeast assay; Potency, µM (titrated, usually from 76.6 µM), actives largely listed as activators; S. cerevisiae FUS-expressing, growth rescue, OD600, 24 h; 390,000 compounds, 0.24% hits; AID 1347120, 2019;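 further: plate controls were DMSO vehicle for no effect and reference control for full effect; nearly all actives have a fitted effect of over 55% in size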
#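 Yeast expressing FUS under galactose induction, OD 0.005 in 2% galactose medium; compounds in a dilution series, 24 h at 30C. Growth rescue by absorbance at 600 nm; CP55940 positive control, DMSO negative.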
# Abeta yeast res – qHTS for compounds that reverse cellular toxicity of Amyloid beta (A-beta) peptide in yeast: Primary Screen | yeast expressing A-beta42, growth rescue, OD600, 48 h; response scale: 0% DMSO, 100% iron-clioquinol control | Potency, µM (series often up to 46.1 µM), actives largely listed as activators | 410,000 compounds, 0.063% hits | AID 1347071, 2019; further: nearly all actives have a fitted effect of over 55% in size
#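 Yeast A-beta toxicity model in growth medium with pinned compounds, 48 h at 30 C; growth read as absorbance at 600 nm. Normalized to FeCl3/clioquinol equimolar mix (positive) and DMSO (negative).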
# * = called active by the depositor; i = inactive; ? = inconclusive; / = no result shown; ! = a repeat was not active; [ ] = remark or other dose. The call rests on the fitted dose curve; in most records, active means well fitted curve in the direction sought with a large enough effect; inconclusive means small, poorly fitted or top-dose-only effect, or another doubt; inactive means no such curve, though single readings can be large; an effect the other way counts as inactive or inconclusive. Potency means the concentration at half of the fitted maximal effect.
SMILES,TDP43 rescue,Mito fusion yeast,aSyn yeast inh,FUS suppressor,Abeta yeast res
COc1cc2c(cc1OC)CN(C(=O)c1cccc([N+](=O)[O-])c1)CC2,22µM*,-4%,?,i,i
COCc1cccc(-c2csc(C(O)c3ccc(F)c(OC)c3)n2)c1 (stereo not drawn),?,/,10%,i,?
CCCCN(C(C)=O)c1c(CC)nc2ccc(C(=O)Nc3cccc(OCC(=O)N(C)C)c3)cn12,9%,/,-10%,i,i
O=S1(=O)C=C(Sc2nnc(-c3ccccc3)o2)c2ccccc21,8.9µM*,-3%,-13%,i,i
O=C(Nc1ccccc1-c1ccccc1)c1cnccn1,18µM*,12%,0%,i,i
CCc1ccc2nc(N(Cc3cccnc3)C(=O)c3ccc(C#N)cc3)sc2c1,1.8µM*,/,/,i,i
Cc1ccccc1CN1CCc2c(OCC(=O)N3CCCc4ccccc43)cccc2C1=O,13µM*,?,11%,i,i
CCCCCCCCN1C(=O)[C@H](CC(=O)N2CCCC2)C[C@@]2(C(=O)OC)CCCCC=C12,14%,/,25%,6.3µM*,?
Cn1c(/C(C#N)=C/c2ccccc2Br)nc2ccccc21,11µM*,/,/,i,i
O=[N+]([O-])c1ccc(Nc2nccc(Cl)n2)cc1,5.6µM*,/,3%,i,i
CC(C)(C)OC(=O)N1CCC(N[C@@H](Cc2c[nH]c3ccccc23)C(=O)NCC(c2ccccc2)c2ccccc2)(C(=O)NC2CCCCC2)CC1,/,/,/,10µM*,/
Cc1ccc(-n2c(N)c(C(=O)N3CCN(C)CC3)sc2=S)cc1,4%,-4%,-6%,i,i
c1nc(NCC2CCCCO2)c2cc(-c3ccc4c(c3)OCO4)ccc2n1 (stereo not drawn),/,/,/,i,/
Clc1cccc(Cc2c(-c3ccco3)nc3c4ccccc4ccn23)c1,?,/,15%,i,i
Cc1ccc2c(c1)CCCN2C(=O)c1cnn2c1NC(=C1CC1)C=C2C(F)F,/,/,-1%,/,/
O=C(NCc1nc2ccccc2[nH]1)C1=C[C@@H](C2CCCCC2)C[C@@H](OCc2ccc(CO)cc2)O1,21%,-2%,5%,32µM*,i
Clc1ccccc1/C=C/c1nc(-c2cccnc2)no1,10µM*,5%,-4%,i,i
Cc1nc(NCCN2CCOCC2)c2oc3ccccc3c2n1,9%,7%,0%,i,i
Cn1ncc2c(N3CCN(c4ccccc4F)CC3)ncnc21,13µM*,0%,6%,i,i
COc1cc(OC)c2c(-c3ccccc3)cc(=O)oc2c1,6%,-4%,1%,i,i
COc1ccc(C2=CC(=O)CC(c3ccc(F)cc3)C2)cc1 (stereo not drawn),16µM*,/,9%,i,i
O=C(Nc1nnc(-c2ccc3c(c2)CCCC3)o1)C1COc2ccccc2O1 (stereo not drawn),18µM*,2%,6.3µM*,i,?
COc1cc2c(cc1OC)CN(C(=O)c1ccc(OC)c([N+](=O)[O-])c1)CC2,3%,-1%,-3%,i,i
CC(C)(C)OC(=O)C[C@H]1C/C=C\C[C@@H](CC(=O)N(CCO)Cc2ccccc2)C(=O)N[C@H](Cc2c[nH]c3ccccc23)COC1=O,3%,/,-4%,20µM*,i
OCCCN1CCC2(CCC(c3ccccc3)CC2)C1 (stereo not drawn),/,/,/,i,/
SMILES,TDP43 rescue,Mito fusion yeast,aSyn yeast inh,FUS suppressor,Abeta yeast res
CC[C@@]1(c2ccccc2)C(=O)N(C(=O)OC)N1C(=O)OC,3%,5%,0%,i,i
COc1ccc(-c2noc(N3CCC(C(=O)N4CCN(c5ccccc5OC)CC4)CC3)n2)cc1,28µM*,/,/,?,i
Nc1nc(=S)c2snnc2[nH]1,/,/,0%,/,/
Cc1ccc(C2CC2C(=O)NNC(=S)Nc2cccc(C)c2)cc1 (stereo not drawn),?,17%,24%,i,i
COc1ccc(N2C(=O)CC(N3CCC(O)(c4cccc(C(F)(F)F)c4)CC3)C2=O)cc1 (stereo not drawn),18µM*,-13%,8%,i,i
Cc1noc2ncnc(Sc3ccc(Br)cc3)c12,5.6µM*,-16%,-11%,i,i
CC(C)CN1C(=O)C[C@@]2(C(=O)N(C)c3ccc(NC(=O)c4cc(F)ccc4F)cc32)C1c1ccccc1 (stereo partly drawn),/,/,/,i,/
COc1cc(/C=C(\C#N)C(=O)c2ccc(O)c(O)c2)cc(I)c1O,4%,23µM*!,-27%,i,i
O=C1OC(/C(=C\Nc2ccccc2)[N+](=O)[O-])c2ccccc21 (stereo not drawn),1%,-9%,16µM*,i,i
Cn1nc(C(=O)N2CCN(c3ccccc3)CC2)c2c1-c1ccccc1SC2,?,/,/,i,i
COc1cccc(C(=O)Nc2ccccc2N2CCOCC2)c1,13µM*,6%,-1%,i,i
OC(c1cccc(Cl)c1)c1nc(-c2ccc3c(c2)OCO3)cs1 (stereo not drawn),32µM*,/,?,i,i
COc1ccccc1N1CCN(C(=O)c2ccc3c(c2)NC(=O)C(CSCc2ccccc2C)N3)CC1 (stereo not drawn),/,31%,/,/,/
CCc1cc(C(=O)Nc2ccc(S(=O)(=O)NC3=NCCCCC3)cc2)sc1C,-27%,1%,-3%,25µM*,i
Cc1nn(-c2ccccc2)c2sc(C(=O)N3CCN(Cc4ccc(F)cc4)CC3)cc12,/,/,/,i,/
COCC(=O)n1nc(NCc2ccc(OC)cc2)nc1NCc1ccc(OC)cc1,18µM*,-33%,8%,i,i
CC1CC(C)CN(C(=O)/C=C/c2ccc([N+](=O)[O-])s2)C1 (stereo not drawn),22µM*,6%,1%,i,i
N#Cc1cc(N)ccc1Sc1ccc(Cl)cc1,16µM*,7%,18%,i,i[9.22 µM]
Cc1ccc(N(Cc2ccc([N+](=O)[O-])cc2)C(=O)c2ccco2)cc1C,?,?,4%,/,i
O=C(Nc1ncc2c(n1)-c1ccccc1CC2)c1ccccc1,13µM*,-3%,-1%,i,i
O=C(c1cccs1)N1CCN(c2nnc(-c3ccccc3)c3ccccc23)CC1,18µM*,27%,10%,i,i
N#CC1=C2SCN(Cc3ccco3)CN2C(=O)CC1c1ccc(Cl)cc1 (stereo not drawn),-12%,17%,-4%,20µM*,i
COCC(=O)N1C[C@H]2CON(C)[C@H]2C[C@H]1c1cccc(-c2ccccc2OC)c1,0%,/,0%,i,i
O=C(Nc1ccc(CN2CCOCC2)cc1)c1ccc(Br)o1,5%,6%,-1%,i,i
O=S1(=O)c2ccc(N3CCC[C@H]3CO)cc2OCCCN1C1CC1,/,/,/,i,/
